# This is a sample that favours compounds with a hit; in the whole collection about 5.1% have one here.
# KDM4E inh – qHTS Assay for Inhibitors of Human Jumonji Domain Containing 2E (JMJD2E); Lysine-specific demethylase 4E (Homo sapiens), B2RXH2; JMJD2E catalytic domain, FDH-coupled NADH fluorescence (FDH is formaldehyde dehydrogenase); Potency, µM (titrated, usually from 57.1 µM), without a hit: top-dose activity change, negative = inhibition, usual class: inhibitors; 1.6% of 230,000 active; AID 2147, 2009; active = well fitted inhibition curve with a large enough effect, not every such curve was filed as active; inconclusive = small, poorly fitted or top-dose-only effect, or another doubt; inactive = no such curve, though single readings can be large or run the other way;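 also: potency is read from the fitted curve at half-maximal effect; 0% = wells with enzyme and -100% = buffer wells without enzyme; nearly all actives have a fitted effect of over 50% in size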
# Target sequence (B2RXH2 1-337 limits assumed): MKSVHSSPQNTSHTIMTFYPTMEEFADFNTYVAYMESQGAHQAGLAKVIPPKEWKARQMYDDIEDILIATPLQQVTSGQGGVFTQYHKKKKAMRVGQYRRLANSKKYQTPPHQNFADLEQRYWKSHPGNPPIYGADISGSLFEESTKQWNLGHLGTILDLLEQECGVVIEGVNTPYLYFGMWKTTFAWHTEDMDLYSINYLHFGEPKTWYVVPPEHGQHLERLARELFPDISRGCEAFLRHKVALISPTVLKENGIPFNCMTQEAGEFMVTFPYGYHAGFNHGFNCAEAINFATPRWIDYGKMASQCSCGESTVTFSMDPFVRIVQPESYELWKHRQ
# Tau fibril ThT – qHTS for Inhibitors of Tau Fibril Formation, Thioflavin T Binding. recombinant tau K18 P301L, heparin-induced fibrillization, ThT fluorescence. AID 1460, 2008. Microtubule-associated protein tau (Homo sapiens), P10636. 2.1% of 270,000 active. Potency, µM (top dose mostly 57.4 µM), without a hit: top-dose activity, negative = inhibition, usual class: inhibitors; also: potency is read from the fitted curve at half-maximal effect; nearly all actives have a fitted effect of over 55% in size
# Target sequence (P10636 561-689 P618L limits assumed): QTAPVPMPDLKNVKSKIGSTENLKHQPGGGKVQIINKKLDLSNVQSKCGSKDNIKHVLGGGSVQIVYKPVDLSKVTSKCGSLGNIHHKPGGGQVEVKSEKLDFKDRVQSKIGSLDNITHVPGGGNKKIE
#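 K18 P301L tau (15 uM + 0.24 uM Alexa 594-tagged), heparin 20 uM, NaOAc pH 7, 6 h 37 C; ThT 30 uM, 1 h RT, ex 450/em 510 nm.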
# Tau FP inhib – qHTS for Inhibitors of Tau Fibril Formation, Fluorescence Polarization | Potency, µM (doses to about 57.7 µM), for inactives: at the top dose activity, negative = inhibition, most hits filed as inhibitors | 0.39% of 280,000 active | K18 P301L tau heparin fibrillization, Alexa594 FP, 6 h | AID 1468, 2008; also: potency is read from the fitted curve at half-maximal effect; nearly all actives have a fitted effect of over 55% in size
#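 K18 P301L tau (15 uM unlabeled/0.24 uM Alexa 594-labeled, final) + compound + heparin 20 uM final; 100 mM NaOAc pH 7; 6 hr 37 C; ThT 30 uM final added, 1 hr RT; FP ex 555/em 632 nm.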
# NPSR antag – qHTS Assay for Antagonists of the Neuropeptide S Receptor: cAMP Signal Transduction | Q6W5P4 | CHO-NPSR cells, cAMP TR-FRET, antagonist mode | Potency, µM (titrated, usually from 38.3 µM), for the others: at the top dose activity change, negative = inhibition, most hits filed as inhibitors | 1% of 220,000 active | AID 1461, 2008; also: potency is read from the fitted curve at half-maximal effect; nearly all actives have a fitted effect of over 50% in size
# Tau fluor counter – Counterscreen qHTS for Inhibitors of Tau Fibril Formation, Fluorescence Polarization | 0.93% of 280,000 active | tau K18 P301L Alexa594 fluorescence, heparin fibrillization | Potency, µM (series often up to 57.7 µM), for the others: at the top dose activity change, negative = decrease; also: potency is read from the fitted curve at half-maximal effect; nearly all actives have a fitted effect of over 55% in size
#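 Human tau K18 P301L (15 uM unlabeled, 0.24 uM Alexa 594-labeled) in 100 mM sodium acetate pH 7 with 20 uM heparin, 6 hr at 37 C. ThT 30 uM added, 1 hr ambient; Alexa 594 FP and total fluorescence read at 555/632 nm.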
# PNC assembly inh – High Content Assay for Compounds that inhibit the Assembly of the Perinucleolar Compartment. PC3M PTB-GFP, PNC prevalence imaging, 16 h; hits give low values. activity change (PNC), negative = inhibition, % at 10 µM. 3.1% of 140,000 active;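 active = readout at or below -70, meaning at least 70% loss of cells showing the perinucleolar compartment, a nuclear body marking cancer cells; inconclusive = readout between -30 and a set limit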;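 also: plate controls were DMSO wells for no effect and camptothecin positive control wells for full effect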
#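 Read-out is percentage of cells bearing a perinucleolar compartment, from automated 20x imaging of fixed, Hoechst-stained PC3M PTB-GFP cells. Cells were seeded 4 h, then exposed 16 h to compound (23 nl of library stock) in duplicate plates.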
# * hit, by the source's call; ? = inconclusive; / = not tested or not shown; [ ] = remark or other dose. Unless noted, calls follow the shape of the dose curve; as a rule, active = well fitted curve in the direction sought with a large enough effect; inconclusive = small, poorly fitted or top-dose-only effect, or another doubt; inactive = no such curve, though single readings can be large; an effect the other way counts as inactive or inconclusive. Unless noted, % is scaled to controls: 0 for no effect and ±100 for the full control effect.
SMILES,KDM4E inh,Tau fibril ThT,Tau FP inhib,NPSR antag,Tau fluor counter,PNC assembly inh
CCOC(=O)C(=Cc1ccc(-n2ccnc2)cc1)C(=O)OCC,11µM*,?,1%,-37%,7%,/
O=C(Nc1ccc(N2CCN(c3ccc(O)cc3)CC2)cc1)Oc1ccccc1,?,5µM*,-5%,-1%[46.1 µM],7.9µM*[quencher],17
COc1ccc(C(=O)c2cn(Cc3ccccc3)c3ccccc3c2=O)cc1OC,/,-4%,-3%,/,-3%,/
CC(=O)c1ccc(N=Nc2ccc(N(C)C)cc2)cc1,?,1µM*,-7%,-2%,-26%,/
CCN(c1ccccc1)c1nnc(NC(=O)Nc2cccc(Cl)c2C)s1,/,2%,6%,/,-1%,/
O=C(c1ccc2c(c1)N(Cc1cccc(Cl)c1)C(=O)c1ccccc1S2(=O)=O)N1CCN(Cc2ccccc2)CC1,/,13%,-6%,/,-6%,/
COc1cccc(NS(=O)(=O)c2ccc3[nH]cc(C(=O)NC4CC4)c(=O)c3c2)c1,-2%,13%,-19%,-14%[46.1 µM],-22%,6
COC(=O)c1ccc2c(c1)C(C)(C)C(/C=C/c1ccc(OC)c(OC)c1OC)=[N+]2C,-161%,?,10%,10µM*,-12%,17
CCc1ccccc1NC(=O)Nc1nnc(N(CC)c2ccccc2)s1,/,0%,10%,/,2%,/
Fc1ccccc1-n1ncc2c1ncn1nc(-c3ccccc3Cl)nc21,/,?,-9%,/,-20%,/
CCn1c(=O)n(-c2ccc(F)c(Cl)c2)c(=O)c2c3c(sc21)CN(C(C)=O)CC3,/,-7%,-5%,/,-15%,/
COc1ccc(-c2nc3scc(CCNC(=O)c4cccc(Br)c4)n3n2)cc1,/,-1%,-1%,/,-28%,/
COC(=O)CC1c2ccccc2C(Cc2ccc3c(c2)OCO3)=C(C)N1C(=O)OC (centres undefined),-1%,-7%,6%,/,-11%,/
O=C1/C(=C/c2ccc(O)c(O)c2)Oc2cc(O)ccc21,16µM*,14µM*,4%,-8%,?,/
O=C(NCCCN1CCN(c2ccccc2F)CC1)c1ccc2nc(N3CCCCC3)sc2c1,/,-18%,-2%,/,-18%,/
COC(=O)c1ccc(/C=C(\C#N)C(=O)NC(C)c2ccccc2)cc1 (centres undefined),1%,?,?,-59%,-5%,-100*
CC1(C)CC(=O)C(CC2C(=O)CC(C)(C)CC2=O)C(=O)C1,0%,10µM*,?,16%,?,/
CCCc1cc(-c2[nH]ncc2-c2ccc3c(c2)OCCCO3)c(O)cc1OC,?,?,-13%,?,10µM*[quencher],-16
COc1ccc(C(=O)NN=C(Cc2ccccc2)Cc2ccccc2)cc1OC,29%,?,-7%,-9%,-12%,9
Clc1ccc2c(c1)C(C1=NCCN1)c1ccccc1CS2 (centres undefined),7%,1%,1%,6%,1%,?
CCOC(=O)/C(=N\Nc1ccccc1)c1csc(Nc2ccc(C)cc2)n1,-13%,?,8%,-25%[46.1 µM],7.1µM*[quencher],-28
CC1(c2ccccc2)CC(C)(C)N2C(=O)/C(=C3\SC(=S)NC3=O)c3cccc1c32 (centres undefined),-11%,?,?,5µM*,?,-2
O=C(/C=C/c1ccc(-c2ccccc2[N+](=O)[O-])o1)c1ccco1,-8%,18µM*,9%,?,?,/
CCOc1ccc(CNC(=O)c2ccc3c(Cl)c4c(nc3c2)CCCC4)cc1,/,-13%,4%,/,-9%,/
CCOC(=O)c1sc(/N=C/N(C)C)nc1C,0%,5%,-3%,11%,5%,30
SMILES,KDM4E inh,Tau fibril ThT,Tau FP inhib,NPSR antag,Tau fluor counter,PNC assembly inh
COc1ccc(C(=O)/C=C/Nc2ccc([N+](=O)[O-])cc2)cc1,6%,?,-2%,-1%,-11%,80
CCN(Cc1ccccc1)C(=O)Cn1c(=O)n(-c2ccc(Cl)cc2)c(=O)c2c(C)c(C)sc21,/,-4%,-11%,/,-20%,/
CCc1ccccc1NC(=O)CCNS(=O)(=O)c1ccc2c(c1)CCN2C(=O)C1CC1,/,-5%,2%,/,-10%,/
N#Cc1c(NC(=O)C2CC(c3ccccc3Cl)=NO2)sc2c1CCC2 (centres undefined),3%,-13%,-2%,-10%[46.1 µM],-22%,95
COc1ccc(CNC(=O)CCn2nc(C)c3c(C)n(-c4ccccc4)nc3c2=O)cc1OC,/,?,7%,/,13%,/
Cc1ccc(SC(=O)COc2ccccc2C)cc1,1%,?,8%,-4%[46.1 µM],3%,-112*
CCOc1ccccc1C(=O)Nc1ccsc1C(=O)OC,-28%,?,-6%,-27%,-23%,-110*
C[C@H]1c2cccc(O)c2C(O)=C2C(=O)[C@]3(O)C(O)=C(C(N)=O)C(=O)[C@@H](N(C)C)[C@@H]3[C@@H](O)[C@@H]21,20µM*,-12%,-13%,5%,-15%,/
COC(CNC(=O)c1cccnc1)OC,22%,-9%,-1%,-11%,-7%,/
Cc1ccc(OCC(=O)Nc2ccc(F)cc2)cc1C,3%,-6%,5%,-8%[46.1 µM],-8%,-100*
COc1ccc(NC(=S)NN(C)C(=S)Nc2ccc(OC)cc2)cc1,0%,?,12%,-3%,?,-114*
O=C(CCN1CCN(C(c2ccccc2)c2ccccc2)CC1)N/N=C/c1ccc(O)cc1O,?,-16%,?,1%,16µM*[quencher],35
COCCCNCCOCCOc1ccccc1-c1ccccc1,-1%,4%,-4%,17%,-1%,-17
Cc1ccc(C2=NC(=O)/C(=C/c3cc(O)c(O)c(Br)c3)S2)cc1,13µM*,4µM*,?,-55%,2.8µM*[quencher],/
CCNc1ccc(Br)cc(C(=O)/C=C/c2ccc(Cl)cc2)c1=O,25µM*,14µM*,?,-52%,?,40
Cc1c(NC(=O)/C(C#N)=C/c2ccc(-c3ccc(Cl)cc3)o2)c(=O)n(-c2ccccc2)n1C,-2%,14µM*,8%,6%,-19%,36
CCOC(=O)c1c(CSc2ccsc2)n(C)c2cc(Br)c(O)c(CN(C)C)c12,-9%,?,6%,13µM*,-20%,/
c1cnc(N2CCN(c3ncc4c(n3)CCNC4)CC2)nc1,/,-10%,0%,/,-5%,/
COc1ccc(N2CCN(CCCNC(=O)c3cc(Nc4ccc(OC)cc4OC)nc4ccccc34)CC2)cc1,/,18µM*,11%,/,16µM*[quencher],/
